{"source": "PubChem BioAssay (NCATS)", "note": "Records with an inconclusive call do not appear. Entries that show only a call come without a potency. The source made the active and inactive calls. The call rests on the fitted dose curve; in most records, active means well fitted inhibition curve with a large enough effect; inconclusive means small, poorly fitted or top-dose-only effect; inactive means flat fitted curve, though single readings scatter.", "data": [{"biological_target": "Calcium and integrin-binding protein 1 (Homo sapiens) (UniProt Q99828)", "sequence (Q99828 whole entry, looked up)": "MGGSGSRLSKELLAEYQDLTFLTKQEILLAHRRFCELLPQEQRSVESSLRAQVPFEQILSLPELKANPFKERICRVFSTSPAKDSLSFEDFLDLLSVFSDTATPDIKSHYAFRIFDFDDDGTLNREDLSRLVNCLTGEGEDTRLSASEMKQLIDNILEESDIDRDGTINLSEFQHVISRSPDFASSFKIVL", "experiment": "Primary qHTS for Identification of Calcium Integrin Binding Protein 1 (CIB1) Competitor (AID 1508620);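 further: GST tagged CIB1 binding a fluorescein labelled alphaIIb integrin peptide tracer; top concentration of the series differs between compounds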", "settings": "CIB1-GST / FITC-alphaIIb peptide fluorescence polarization; series mostly up to 114 µM", "source_text": "Assay Provider: Ulhas P. Naik, PhD Sidney Kimmel Medical College Thomas Jefferson University, Philadelphia, PA Primary function of platelets is to maintain hemostasis. At the site of vascular injury, platelets adhere to adhesive proteins such as collagen and von Willebrand factor. Adherent platelets are activated and generate soluble platelet agonists such as thrombin, ADP and thromboxane A2. Following exposure of circulating platelets to these agonists, results in platelet shape change, granule secretion and activation of platelet integrin alphaIIb-beta3. Ligand binding to activated integrin alphaIIb-beta3 triggers outside-in signaling, leading to platelet aggregation, stabilization of platelet plug, and clot retraction. Upon atherosclerotic plaque rupture also causes platelet plug formation, which underlies a number of cardiovascular diseases such as myocardial infraction and stroke. A number of anti-platelet drugs such as aspirin, clopidogrel, prasugrel, vorapaxar, and eptifibatide are currently available to prevent the thrombotic complications. However, these anti-platelet agents have several limitations including inherent variability in individual responses, developing resistance, and serious bleeding side effects. For these reasons they are not suitable for long-term protection. Based on the experiences with current anti-platelet drugs, it appears that the most useful therapeutic approach is to intersect the secondary responses such as integrin outside-in signaling or recruitment of platelets by TxA2 and secreted ADP. Compounds, which can largely preserve the primary hemostatic function of platelets but inhibit secondary response will be most desired therapeutic agents for treatment of cardiovascular disease. CIB1 is a calcium integrin binding protein, which specifically interact with the alphaIIb subunit of integrin alphaIIb-beta3. Binding of CIB1 to alphaIIb regulates the outside-in signaling in platelets, which is needed for thrombus stabilization and thrombus growth. […] Therefore, we propose that discovery of a small molecule that can prevent the association of CIB1 and alphaIIb-beta3 will be a potential anti-platelet agent that can block the thrombus formation without undue effect on hemostasis. Reference: [1] Naik MU, Nigam A, Manrai P, et al. CIB1 deficiency results in impaired thrombosis: the potential role of CIB1 in outside-in signaling through integrin alpha IIb beta 3. J Thromb Haemost.\nPROTOCOL TABLES SEQUENCE No. (1, 2, 3, etc.); […] (e.g., Cells, Incubation, Reagent, etc.); VALUE and DESCRIPTION. 1; Reagent; 3 uL; Protein or buffer (4/3x) 2; Compound; 46 nL; Control inhibitor / compound library 3; Time; 15 min; Room temperature incubation 4; Reagent; 1 uL; Fluorescent labeled peptide (4x) 5; Time; 1000 rpm; Centrifuge 6; Time; 15 min; Room temperature incubation 7; Detection; Ex 480/ Em 540; ViewLux Fluorescence Read NOTES (numbers refer to sequence above) 1; Protein Mixture: C1B1-GST (final concentrations of 1 uM). […] 3; Room temperature incubation. 4; Fluorescent Labeled Peptide: FITC-aIIb (final concentration of 100 nM). Sequence of alphaIIb peptide: Acetyl-[…]-FITC (purity is 95.83%). 5; Centrifuge 1000 rpm (164 g) for 15 seconds. 6; Room temperature incubation. 7; ViewLux Fluorescent Polization Read: excitation = 480(20) / emission = 540(25) S and P; FITC Dichroic mirror.", "values": [{"smiles": "CC(C)N(CCC(C(N)=O)(c1ccccc1)c1ccccn1)C(C)C", "note": "(stereo not given)", "Potency": "inactive"}, {"smiles": "CN1C(=O)NC(=O)C(C)(C2=CCCCC2)C1=O", "note": "(stereo not given)", "Potency": "inactive"}, {"smiles": "Clc1ccccc1N1CCNCC1", "Potency": "inactive"}, {"smiles": "C[C@@H]1CC2=CC(=O)CC[C@@H]2[C@H]2CC[C@@]3(C)[C@@H](CC[C@]3(C)O)[C@@H]21", "Potency": "inactive"}, {"smiles": "C[C@]12CC[C@@H]3c4ccc(OC(=O)N(CCCl)CCCl)cc4CC[C@H]3[C@@H]1CC[C@@H]2OP(=O)(O)O", "Potency": "inactive"}, {"smiles": "CCN[C@@H](C)Cc1ccccc1", "Potency": "inactive"}, {"smiles": "C=CCC1([C@H](C)CCC)C(=O)NC(=O)NC1=O", "Potency": "inactive"}, {"smiles": "NNc1ccccc1", "Potency": "inactive"}, {"smiles": "CC(C(=O)c1ccccc1)N(C)C", "note": "(stereo not given)", "Potency": "inactive"}, {"smiles": "C[C@]12Cc3cn[nH]c3C[C@@H]1CC[C@@H]1[C@@H]2CC[C@@]2(C)[C@H]1CC[C@]2(C)O", "Potency": "inactive"}, {"smiles": "Nc1ccc([As](=O)(O)O)cc1", "Potency": "inactive"}, {"smiles": "C=C(C)[C@H]1CN[C@H](C(=O)O)[C@H]1CC(=O)O", "Potency": "inactive"}, {"smiles": "CCC(CC)(CNC(=O)CCCO)c1cccc(OC)c1", "Potency": "inactive"}, {"smiles": "Cc1ncsc1CCCl", "Potency": "inactive"}, {"smiles": "COc1cccc(C(=O)CCN[C@@H](C)[C@H](O)c2ccccc2)c1", "Potency": "inactive"}, {"smiles": "CCOC(=O)CC(SP(=S)(OC)OC)C(=O)OCC", "note": "(stereo not given)", "Potency": "inactive"}, {"smiles": "C[C@](O)(CS(=O)(=O)c1ccc(F)cc1)C(=O)Nc1ccc(C#N)c(C(F)(F)F)c1", "Potency": "inactive"}, {"smiles": "CC[N+]1(CC)CCC(OC(=O)C(O)(c2ccccc2)c2ccccc2)C1", "note": "(stereo not given)", "Potency": "inactive"}, {"smiles": "CC(C)c1cccc(C(C)C)c1O", "Potency": "inactive"}, {"smiles": "CCN(CCO)CCn1c(Cc2ccccc2)nc2c1c(=O)n(C)c(=O)n2C", "Potency": "inactive"}, {"smiles": "NC(=O)c1cc([N+](=O)[O-])cc([N+](=O)[O-])c1", "Potency": "inactive"}, {"smiles": "CN(C)CCc1c[nH]c2cccc(OP(=O)(O)O)c12", "Potency": "inactive"}, {"smiles": "O=P1(N(CCCl)CCCl)NCCCO1", "note": "(stereo not given)", "Potency": "inactive"}, {"smiles": "ClCCN1CCCC1", "Potency": "inactive"}, {"smiles": "CCCCCCC(=O)CCCCCC/C=C/C[C@@H](O)[C@H](O)[C@@](N)(CO)C(=O)O", "Potency": "inactive"}, {"smiles": "C[C@]12CCC(=O)C=C1CC[C@@H]1[C@@H]2CC[C@@]2(C)[C@H]1CC[C@]2(C)O", "Potency": "inactive"}, {"smiles": "CCC1(c2ccc(N)cc2)CCC(=O)NC1=O", "note": "(stereo not given)", "Potency": "inactive"}, {"smiles": "C[C@@H](N)[C@@H](O)c1ccccc1", "Potency": "inactive"}, {"smiles": "COc1cc(OC)c(OC)cc1C=O", "Potency": "inactive"}, {"smiles": "Clc1ccc(C(c2ccc(Cl)cc2)C(Cl)(Cl)Cl)cc1", "Potency": "inactive"}, {"smiles": "C#C[C@]1(O)CC[C@H]2[C@@H]3CCC4=CC(=O)CC[C@]4(C)[C@H]3CC[C@@]21C", "Potency": "inactive"}, {"smiles": "CCCN(CCC)C(=O)Cc1c(-c2ccc(Cl)cc2)nc2ccc(Cl)cn12", "Potency": "inactive"}, {"smiles": "COc1ccc2c(c1OC)C(=O)O[C@H]2[C@@H]1c2cc3c(cc2CCN1C)OCO3", "Potency": "inactive"}, {"smiles": "CC(C)NC(C)C", "Potency": "inactive"}, {"smiles": "CC(Cc1ccccc1)N(C)Cc1ccco1", "note": "(stereo not given)", "Potency": "inactive"}, {"smiles": "O=C(CCCN1CCC2(CC1)C(=O)NCN2c1ccccc1)c1ccc(F)cc1", "Potency": "inactive"}, {"smiles": "COP(=S)(OC)Oc1cc(Cl)c(Cl)cc1Cl", "Potency": "inactive"}, {"smiles": "C[C@]12CC[C@H]3[C@@H](CC[C@@]45O[C@H]4C(O)=C(C#N)C[C@]35C)[C@H]1CC[C@H]2O", "Potency": "inactive"}, {"smiles": "O=C(Nc1ccc(Br)cc1)c1cc(Br)cc(Br)c1O", "Potency": "inactive"}, {"smiles": "CC(=O)C1CCOC1=O", "note": "(stereo not given)", "Potency": "inactive"}]}]}
